Rows were chosen to be rich in hits. Some 22% of all compounds tested hit in one or more screens of this group.
CYP2C9 act – human CYP2C9 activators, primary screen, biochemical, luminescence. activation factor at 5 µM. hit rate 1.4% among 96,000. AID 1024, 2008. recombinant CYP2C9, luciferin-H conversion; stronger effect = higher value; factor 1 = untreated enzyme, 0 = blocked;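 active means activation factor of 2 or more for CYP2C9 at a 5 µM dose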;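 further: 0 = sulfaphenazole-blocked wells and 1 = vehicle-only wells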
Target sequence (P11712 whole entry, looked up): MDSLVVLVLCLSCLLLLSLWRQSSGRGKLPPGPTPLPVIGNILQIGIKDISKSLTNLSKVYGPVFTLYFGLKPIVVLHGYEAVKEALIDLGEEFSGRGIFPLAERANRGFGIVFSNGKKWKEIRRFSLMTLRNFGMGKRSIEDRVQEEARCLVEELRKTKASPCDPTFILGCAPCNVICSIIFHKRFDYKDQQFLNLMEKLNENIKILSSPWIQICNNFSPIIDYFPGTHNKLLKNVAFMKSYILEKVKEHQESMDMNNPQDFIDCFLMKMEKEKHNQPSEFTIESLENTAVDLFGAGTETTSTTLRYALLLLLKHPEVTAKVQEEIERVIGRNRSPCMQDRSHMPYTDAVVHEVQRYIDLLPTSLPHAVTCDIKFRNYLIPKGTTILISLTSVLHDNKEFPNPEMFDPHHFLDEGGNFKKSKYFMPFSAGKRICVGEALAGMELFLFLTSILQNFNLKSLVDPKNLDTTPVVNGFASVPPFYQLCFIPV
CYP2C9 inh – blockers of cytochrome P450 2C9 activity – biochemical, luminescence, ADME assay, primary screen | CYP2C9 Supersomes, luciferin-H conversion | inhibition, % at 5 µM | hit rate 20% among 96,000;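 active means blocking of liver enzyme CYP2C9 beyond about 50% at 5 µM, limit read from the data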
Measles CPE – compounds protecting cells from measles virus cytopathic effect, primary screen, measles RdRp inhibitor project, single point, MLSMR library, absorbance. AID 841, 2007. hit rate 1.5% among 140,000. Measles virus-infected cells, CPE protection. protection (pct of control), % at 4 µM; in the data active means protection mostly above about 24%, no sharp cut-off; inactive means mostly below about 26%
CYP2C19 inhib – blockers of cytochrome P450 2C19 activity – biochemical, luminescence, ADME assay, primary screen | hit rate 21% among 96,000 | P33261 | inhibition, % at 5 µM | CYP2C19 Supersomes, luciferin-H EGE luminescence, 30 min | AID 778, 2007;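 active means CYP2C19 inhibition above a set limit at 5 µM in the primary screen, cut at about 50% in these data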;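 further: plate controls were negative control wells for no effect and 2.5 mM tranylcypromine positive control for full effect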
CYP2C19 act – human CYP2C19 activators, primary screen, biochemical, luminescence | Cytochrome P450 2C19 (Homo sapiens), P33261 | recombinant CYP2C19, luciferin-H EGE luminescence; stronger effect = higher value; 0 = fully inhibited enzyme, 1 = untreated enzyme | activation factor at 5 µM | 96,000 tested, under 10 active;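 active means activation factor of at least 2 at 5 µM in the primary screen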;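 further: 0 = wells with 2.5 mM tranylcypromine and 1 = vehicle-only wells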
The depositor's hits bear a star.

What do the screens show for `C=CCn1c(SCC(=O)Nc2ccccc2OC)nnc1-c1ccco1`?
CYP2C9 act: 0.9; CYP2C9 inh: 9.6; Measles CPE: 2.2; CYP2C19 inhib: 54.1*; CYP2C19 act: 0.5

How did COc1ccc(CCNC(=O)CSc2ncn[nH]2)cc1 do in these assays?
CYP2C9 act: 0.9; CYP2C9 inh: 13.5; Measles CPE: 14.1; CYP2C19 inhib: 52.0*; CYP2C19 act: 0.5

How did CC(C)Nc1nc(NC(C)C)nc(Oc2ccc(OCc3ccccc3)nn2)n1 do in these assays?
CYP2C9 act: 0.8; CYP2C9 inh: 17.8; Measles CPE: 4.0; CYP2C19 inhib: 16.3; CYP2C19 act: 0.8

How did CCC1=Nc2ccccc2NC2=C1C(=O)CCC2 do in these assays?
CYP2C9 act: 1.3; CYP2C9 inh: -27.0; Measles CPE: 7.3; CYP2C19 inhib: 62.9*; CYP2C19 act: 0.4

What do the screens show for `CCCOC(=O)NC(CC)COC(=O)Nc1cccc(C)c1C` (configuration not stated)?
CYP2C9 act: 0.8; CYP2C9 inh: 16.1; Measles CPE: 16.1; CYP2C19 inhib: 71.6*; CYP2C19 act: 0.3

Results for CCOc1ccc(C(CCc2ccccc2)NC(=O)c2ccccc2OC)cc1OCC (configuration not stated) ?
CYP2C9 act: 0.2; CYP2C9 inh: 84.9*; Measles CPE: 5.3; CYP2C19 inhib: 64.3*; CYP2C19 act: 0.4

Results for CC(C)NC(=O)NC(=O)COC(=O)C1CCCN1C(=O)c1cccs1 (configuration not stated) ?
CYP2C9 act: 0.8; CYP2C9 inh: 16.6; Measles CPE: 23.0; CYP2C19 inhib: 11.6; CYP2C19 act: 0.9

How did COc1ccc(OC)c(-c2cc(C3CCN(c4ncccc4[N+](=O)[O-])CC3)[nH]n2)c1 do in these assays?
CYP2C9 act: 0.5; CYP2C9 inh: 49.2; Measles CPE: 4.9; CYP2C19 inhib: 22.1; CYP2C19 act: 0.8

What do the screens show for `N=c1c2c(-c3ccccc3)c(-c3ccccc3)oc2ncn1CCN1CCOCC1`?
CYP2C9 act: 0.6; CYP2C9 inh: 41.6; Measles CPE: 6.5; CYP2C19 inhib: 39.7; CYP2C19 act: 0.6

What do the screens show for `COCCN(C(=O)Cn1nnc2ccccc21)C(C(=O)NC1CCCC1)c1cc(OC)ccc1OC` (configuration not stated)?
CYP2C9 act: 0.9; CYP2C9 inh: 6.8; Measles CPE: 12.7; CYP2C19 inhib: 19.8; CYP2C19 act: 0.8

How did CCOc1ccc(/C=N/NC(=O)c2ccc(Cn3cc(Br)cn3)o2)cc1 do in these assays?
Measles CPE: 19.5

Results for CC(C)(C)c1ccc(-c2csc(NC(=O)CN3C(=O)NC4(CCCCC4)C3=O)n2)cc1 ?
CYP2C9 act: 1; CYP2C9 inh: -0.8; Measles CPE: 14.0; CYP2C19 inhib: -16.3; CYP2C19 act: 1.2

What do the screens show for `CCN(C(=O)CSc1nnc(Cc2ccccc2F)n1N)C1CCS(=O)(=O)C1` (configuration not stated)?
CYP2C9 act: 1; CYP2C9 inh: 4.0; Measles CPE: 2.4; CYP2C19 inhib: -27.3; CYP2C19 act: 1.3

What do the screens show for `CC(=O)NC(Cc1ccccc1)C(=O)OCC(=O)c1ccc(F)cc1` (configuration not stated)?
Measles CPE: 4.1

What do the screens show for `CCOC(=O)c1ccc(CC(=O)c2oc3cc(O)ccc3c2C)o1`?
CYP2C9 act: 0.3; CYP2C9 inh: 65.5*; Measles CPE: 13.7; CYP2C19 inhib: 28.0; CYP2C19 act: 0.7

What do the screens show for `Cc1ccccc1OCC(O)Cn1c(=N)n(CCN2CCOCC2)c2ccccc21` (configuration not stated)?
CYP2C9 act: 0.4; CYP2C9 inh: 57.2*; Measles CPE: 6.0; CYP2C19 inhib: 1.3; CYP2C19 act: 1

How did CCOc1ccc(/C=N/OCC(=O)Nc2cc(C)on2)cc1 do in these assays?
Measles CPE: 5.2

How did c1ccc(Cc2nnc3sc(-c4ccco4)nn23)cc1 do in these assays?
CYP2C9 act: 0.6; CYP2C9 inh: 42.8; Measles CPE: 10.1; CYP2C19 inhib: 90.9*; CYP2C19 act: 0.1

How did O=C(CSc1nc2ccccc2c(=O)n1-c1ccccc1)N1CCCC1 do in these assays?
CYP2C9 act: 0.5; CYP2C9 inh: 51.0*; Measles CPE: 6.6; CYP2C19 inhib: 33.8; CYP2C19 act: 0.7

Results for Cc1cc(OCC(=O)NCCCN(C)C)cc(C)c1Br ?
CYP2C9 act: 1.2; CYP2C9 inh: -23.1; Measles CPE: 3.4; CYP2C19 inhib: 8.5; CYP2C19 act: 0.9

What do the screens show for `COc1cc2c(cc1NC(=O)CSc1ccc(Cl)cc1)oc1ccccc12`?
Measles CPE: 2.7

What do the screens show for `O=c1oc(-c2ccc(F)cc2)nc2ccsc12`?
CYP2C9 act: 0.9; CYP2C9 inh: 7.6; Measles CPE: 2.1; CYP2C19 inhib: 13.2; CYP2C19 act: 0.9

Results for CCC1CCCCN1C(=O)COc1cc(=O)n(C)c2ccccc12 (configuration not stated) ?
CYP2C9 act: 0.9; CYP2C9 inh: 7.5; Measles CPE: 1.5; CYP2C19 inhib: 59.2*; CYP2C19 act: 0.4

How did COCc1cc(C)nc2sc(C(=O)N3CCCCC3)c(N)c12 do in these assays?
CYP2C9 act: 0.8; CYP2C9 inh: 20.1; Measles CPE: 4.7; CYP2C19 inhib: 12.2; CYP2C19 act: 0.9

What do the screens show for `Cc1ccc(S(=O)(=O)N2CCN(CC(=O)N/N=C\c3cccnc3)CC2)cc1`?
Measles CPE: 5.7

Results for COc1ccc(CNC(=O)CSc2ncnc3nc[nH]c23)cc1 ?
CYP2C9 act: 0.8; CYP2C9 inh: 17.2; Measles CPE: 30.3; CYP2C19 inhib: 60.8*; CYP2C19 act: 0.4

What do the screens show for `COc1ccccc1OCC(=O)Nc1ccc(C(N)=O)cc1`?
CYP2C9 act: 0.8; CYP2C9 inh: 19.0; Measles CPE: 31.1; CYP2C19 inhib: 7.4; CYP2C19 act: 0.9

How did COc1ccccc1-n1c(SCC(=O)Nc2ccccc2F)nc2[nH]ncc2c1=O do in these assays?
CYP2C9 act: 0.8; CYP2C9 inh: 21.6; Measles CPE: 6.0; CYP2C19 inhib: 43.5; CYP2C19 act: 0.6

How did CCCCCOc1ccc(OC(=O)c2ccncc2)cc1 do in these assays?
CYP2C9 act: 0.6; CYP2C9 inh: 37.5; Measles CPE: 2.9; CYP2C19 inhib: 38.8; CYP2C19 act: 0.6

What do the screens show for `Cc1cccc(-n2c(SCC(=O)NCc3ccco3)nc3ccccc3c2=O)c1`?
CYP2C9 act: 0.5; CYP2C9 inh: 47.2; Measles CPE: 8.4; CYP2C19 inhib: 16.3; CYP2C19 act: 0.8

What do the screens show for `O=C(Nc1c(F)cccc1F)c1ccc(-n2cncn2)nc1`?
CYP2C9 act: 0.5; CYP2C9 inh: 47.8; Measles CPE: 16.1; CYP2C19 inhib: 93.0*; CYP2C19 act: 0.1

How did COCCCNC(=O)COc1ccc(Cl)c(C)c1 do in these assays?
CYP2C9 act: 1.1; CYP2C9 inh: -6.0; Measles CPE: 13.6; CYP2C19 inhib: 83.7*; CYP2C19 act: 0.2

How did CN1CCN(c2nc(N3CCN(c4ccccc4)CC3)ncc2F)CC1 do in these assays?
CYP2C9 act: 0.8; CYP2C9 inh: 19.4; Measles CPE: 16.2; CYP2C19 inhib: 61.8*; CYP2C19 act: 0.4
